Active and inactive are the calls of the source. The calls were made as follows: active = hit-call score of the fitted dose curve at least 0.9, where 1 is the maximum; inactive = score below 0.9.
Columns and labels:
Settings in all cases: mRNA level, 48 h; actives raise or lower the signal
[1] = read-out: Cytochrome P450 2C19 (Homo sapiens) (UniProt P33261); assay: LTEA_HepaRG_CYP2C19: Life Technologies and Expression Analysis (LTEA) Assay for CYP2C19 using HepaRG (AID 2283482)
Procedure, shortened: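 CYP2C19 transcript levels by qRT-PCR, normalized to three housekeeping genes, in HepaRG cells after 48 h chemical exposure. Eight-point half-log series topping at 100 uM, 0.5% DMSO vehicle. Increases and decreases both fitted against DMSO.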

CYP2C8 (gene 1558) = assay: LTEA_HepaRG_CYP2C8: Life Technologies and Expression Analysis (LTEA) Assay for CYP2C8 using HepaRG (AID 2283483)
Procedure, shortened: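 CYP2C8 mRNA induction or loss, by qRT-PCR normalized to ACTB/GAPDH/POLR2A, is read in HepaRG cells after 48 h treatment. Concentrations run from 100 uM down in half-log dilutions, with 0.5% DMSO as vehicle and baseline.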

CYP2C9 (gene 1559) = assay: LTEA_HepaRG_CYP2C9: Life Technologies and Expression Analysis (LTEA) Assay for CYP2C9 using HepaRG (AID 2283484)
Procedure, shortened: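 Cells plated 48 h, switched to serum-free induction medium, then treated in duplicate for 48 h at eight concentrations (max 100 uM, 0.5% DMSO). RNA then analysed by qRT-PCR for CYP2C9; curves fitted in both directions relative to DMSO.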

CYP2E1 (gene 1571) = assay: LTEA_HepaRG_CYP2E1: Life Technologies and Expression Analysis (LTEA) Assay for CYP2E1 using HepaRG (AID 2283485)
Procedure, shortened: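 HepaRG cells, plated 48 h, then exposed 48 h in serum-free induction medium to eight half-log concentrations from 100 uM in 0.5% DMSO, duplicate. CYP2E1 mRNA by qRT-PCR, normalized to ACTB/GAPDH/POLR2A; bidirectional fit versus DMSO.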

CYP4A11 (gene 1579) = assay: LTEA_HepaRG_CYP4A11: Life Technologies and Expression Analysis (LTEA) Assay for CYP4A11 using HepaRG (AID 2283486)
Procedure, shortened: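 Readout is CYP4A11 transcript level by qRT-PCR, normalized to three housekeeping genes and fitted bidirectionally against 0.5% DMSO. Human HepaRG cells were treated 48 h, in duplicate, with an 8-point half-log series topping at 100 uM.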

[2] = read-out: Cytochrome P450 3A4 (Homo sapiens) (UniProt P08684); assay: LTEA_HepaRG_CYP3A4: Life Technologies and Expression Analysis (LTEA) Assay for CYP3A4 using HepaRG (AID 2283487)
Procedure, shortened: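 CYP3A4 transcript measured by TaqMan qRT-PCR and normalized to three housekeeping genes after 48 h chemical exposure of human HepaRG cells. Top concentration 100 uM, half-log steps, 0.5% DMSO vehicle; gain or loss fitted against DMSO baseline.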

[3] = read-out: DNA damage-inducible transcript 3 (DDIT3), DDIT3 (gene 1649); assay: LTEA_HepaRG_DDIT3: Life Technologies and Expression Analysis (LTEA) Assay for DNA damage-inducible transcript 3 (DDIT3) using HepaRG (AID 2283488)
Procedure, shortened: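 HepaRG cells, 48 h after plating, exposed 48 h in serum-free induction medium to 8 half-log concentrations up to 100 uM in 0.5% DMSO, in duplicate. DDIT3 mRNA measured by TaqMan qRT-PCR, normalized to ACTB, GAPDH and POLR2A. Fitted bidirectionally against DMSO.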

[4] = read-out: Pro-epidermal growth factor (Homo sapiens) (UniProt P01133); assay: LTEA_HepaRG_EGF: Life Technologies and Expression Analysis (LTEA) Assay for Epidermal growth factor (EGF) using HepaRG (AID 2283489)
Procedure, shortened: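 EGF transcript measured by Fluidigm TaqMan qRT-PCR with three housekeeping genes for normalization, 48 h after dosing HepaRG cultures in duplicate (top 100 uM, half-log steps, 0.5% DMSO vehicle). Gain or loss relative to DMSO fitted.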

[5] = read-out: Early growth response protein 1 (EGR1) transcription factor, EGR1 (gene 1958); assay: LTEA_HepaRG_EGR1: Life Technologies and Expression Analysis (LTEA) Assay for Early growth response protein 1 (EGR1) transcription factor using HepaRG (AID 2283490)
Procedure, shortened: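 Read-out is EGR1 mRNA level by qRT-PCR, normalized to three housekeeping genes and analysed for gain or loss of signal against 0.5% DMSO. Source cells: human HepaRG, treated 48 h at up to 100 uM in half-log dilutions.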

[6] = read-out: Ezrin (EZR), EZR (gene 7430); assay: LTEA_HepaRG_EZR: Life Technologies and Expression Analysis (LTEA) Assay for Ezrin (EZR) using HepaRG (AID 2283491)
Procedure, shortened: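 HepaRG, 48 h chemical exposure, 8-pt half-log series from 100 uM, 0.5% DMSO vehicle, duplicates. Read-out: EZR mRNA by TaqMan qRT-PCR (Fluidigm array), housekeeping-normalized; bidirectional curve fit vs DMSO baseline.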

Measured: AC50

Sequence of Cytochrome P450 3A4 (Homo sapiens) (P08684 whole entry, looked up): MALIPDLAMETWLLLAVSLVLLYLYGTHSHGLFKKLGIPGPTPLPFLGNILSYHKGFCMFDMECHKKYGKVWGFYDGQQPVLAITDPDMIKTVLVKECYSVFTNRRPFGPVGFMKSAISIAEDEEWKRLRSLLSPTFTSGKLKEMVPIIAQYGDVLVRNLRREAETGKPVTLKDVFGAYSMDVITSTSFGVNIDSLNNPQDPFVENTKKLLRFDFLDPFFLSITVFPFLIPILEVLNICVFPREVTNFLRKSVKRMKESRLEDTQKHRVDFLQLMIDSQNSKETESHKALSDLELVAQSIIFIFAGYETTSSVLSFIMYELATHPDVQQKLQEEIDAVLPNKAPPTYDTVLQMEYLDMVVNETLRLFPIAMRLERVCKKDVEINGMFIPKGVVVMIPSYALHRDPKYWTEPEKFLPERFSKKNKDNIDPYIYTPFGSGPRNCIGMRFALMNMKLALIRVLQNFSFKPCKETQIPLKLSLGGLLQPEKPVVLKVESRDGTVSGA
Sequence of Cytochrome P450 2C19 (Homo sapiens) (P33261 whole entry, looked up): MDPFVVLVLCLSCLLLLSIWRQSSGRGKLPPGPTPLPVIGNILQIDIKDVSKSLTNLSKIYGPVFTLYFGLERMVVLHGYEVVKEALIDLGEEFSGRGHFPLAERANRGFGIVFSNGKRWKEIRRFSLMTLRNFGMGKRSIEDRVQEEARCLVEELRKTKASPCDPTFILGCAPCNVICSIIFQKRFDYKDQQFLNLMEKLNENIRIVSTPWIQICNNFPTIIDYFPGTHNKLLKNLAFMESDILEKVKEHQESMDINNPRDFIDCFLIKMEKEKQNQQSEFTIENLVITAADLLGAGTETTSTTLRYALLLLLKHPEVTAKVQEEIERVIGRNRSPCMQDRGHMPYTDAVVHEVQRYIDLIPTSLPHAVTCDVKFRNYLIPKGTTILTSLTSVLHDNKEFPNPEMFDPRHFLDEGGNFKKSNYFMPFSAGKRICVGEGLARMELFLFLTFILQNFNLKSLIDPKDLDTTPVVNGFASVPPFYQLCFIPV

CN(C)C(=O)C1(N2CCCCC2)CCN(CC[C@@]2(c3ccc(Cl)c(Cl)c3)CN(C(=O)c3ccccc3)CCO2)CC1
active: [1] 23.9 µM | CYP2C8 (gene 1558) 28 µM | CYP2C9 (gene 1559) 21.9 µM | CYP2E1 (gene 1571) 8.56 µM | CYP4A11 (gene 1579) 14.9 µM | [2] 25.7 µM | [3] 17.5 µM | [4] 25.3 µM | [5] 53.1 µM | [6] 60.6 µM

OC12N=C(c3ccccc3)SC1Cc1cc(Cl)ccc12 (stereo not given)
inactive: [4] | [5] | [6]
active: [1] 80.4 µM | CYP2C8 (gene 1558) 39.6 µM | CYP2C9 (gene 1559) 37.7 µM | CYP2E1 (gene 1571) 16 µM | CYP4A11 (gene 1579) 49 µM | [2] 81.3 µM | [3] 2.33 µM

O=C(O)c1ccccc1C(=O)OCc1ccccc1
active: CYP4A11 (gene 1579) 26.2 µM
inactive: all other assays above

CCCCOC(=O)CC(CC(=O)OCCCC)(OC(C)=O)C(=O)OCCCC
not listed: [2]
inactive: all other assays above

Clc1cc(Cl)c2c(c1)N=C1CCCCCN1C2
active: CYP2C8 (gene 1558) 6.18 µM | CYP2E1 (gene 1571) 32.1 µM | [2] 11.1 µM
inactive: all other assays above

O=C1c2ccccc2C(=O)N1CCc1noc(-c2ccc(CN3CCCCCC3)s2)n1
not listed: CYP2C9 (gene 1559)
inactive: all other assays above

Cc1c2ccccc2c(C)c2c1ccc1ccccc12
active: [1] 75.9 µM | CYP2C8 (gene 1558) 37.7 µM | CYP2C9 (gene 1559) 37.2 µM | CYP2E1 (gene 1571) 18.8 µM | CYP4A11 (gene 1579) 33.2 µM | [2] 78.8 µM | [3] 33.9 µM | [4] 19.9 µM
inactive: [5] | [6]

O=C=NCCCCCCN=C=O
inactive: all assays above

O=C(O)Cc1cc(I)c(Oc2ccc(O)c(I)c2)c(I)c1
inactive: CYP2C8 (gene 1558) | [4] | [5] | [6]
active: [1] 93.1 µM | CYP2C9 (gene 1559) 79.5 µM | CYP2E1 (gene 1571) 70.6 µM | CYP4A11 (gene 1579) 74 µM | [2] 41.6 µM | [3] 78.9 µM

O=c1ccc2ccccc2o1
active: CYP2E1 (gene 1571) 50 µM
inactive: all other assays above

CN1C(=O)N(c2ccccc2Br)Cc2cnc(Nc3ccc4c(c3)OCC(CO)O4)nc21 (stereo not given)
inactive: CYP2C8 (gene 1558) | [4] | [6]
active: [1] 35.4 µM | CYP2C9 (gene 1559) 32.7 µM | CYP2E1 (gene 1571) 35 µM | CYP4A11 (gene 1579) 50 µM | [2] 89.6 µM | [3] 40.5 µM | [5] 24 µM

Cc1cc2c(cc1C(F)(F)F)N(C(=O)Nc1ccc(Oc3cccnc3C)nc1)CC2
active: CYP2C9 (gene 1559) 46 µM | CYP4A11 (gene 1579) 52.6 µM | [2] 1.89 µM
not listed: CYP2E1 (gene 1571)
inactive: all other assays above

CC(O)CC(C)(C)O (stereo not given)
inactive: all assays above

Cc1oc2c(NC(=O)c3c(Cl)cccc3Cl)cccc2c1C(C)(C)O
active: [1] 33.5 µM | CYP2C8 (gene 1558) 35.8 µM | CYP2C9 (gene 1559) 33.8 µM | CYP2E1 (gene 1571) 39.7 µM | CYP4A11 (gene 1579) 24.6 µM | [2] 81.9 µM | [3] 33.2 µM
inactive: [4] | [6]

CC[C@H](NC(=O)c1cc(F)ccc1NS(=O)(=O)c1cccc2cccnc12)c1ccccc1
inactive: CYP2C8 (gene 1558) | [5] | [6]
active: [1] 0.972 µM | CYP2C9 (gene 1559) 78.5 µM | CYP2E1 (gene 1571) 22.3 µM | CYP4A11 (gene 1579) 22.4 µM | [2] 0.957 µM | [3] 47.8 µM | [4] 11.5 µM

OCCO
not listed: [4]
inactive: all other assays above

CC1=CC(=O)/C(=C(/C)O)C(=O)O1
inactive: all assays above

c1ccc(C[n+]2cccc3ccccc32)cc1
active: [1] 50 µM | CYP2C8 (gene 1558) 30 µM | CYP2C9 (gene 1559) 31 µM | CYP2E1 (gene 1571) 24.6 µM | CYP4A11 (gene 1579) 22.3 µM | [2] 33.4 µM | [3] 30.9 µM | [6] 14.7 µM
inactive: [4] | [5]
